From PubChem BioAssay
Rows were chosen to be rich in hits. Some 15% of all compounds tested hit in one or more screens of this group.
DT40 TDP1 CPT: DT40-hTDP1 cell growth loss with CPT | Potency, µM (series often up to 46.2 µM), inactives show at the top dose activity change, negative = growth inhibition, actives largely listed as inhibitors | AID 686979 | 12% of 420,000 active | chicken DT40 Tdp1-/-;hTDP1 cells + 20 nM CPT, ATP luminescence, 48 h; further: nearly all actives have a fitted effect of over 55% in size
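Cell growth measured by CellTiter-Glo luminescence after a minimum 48 h, 37 C compound exposure with 20 nM CPT in Tdp1-knockout DT40 cells stably expressing hTDP1, seeded 400/well; qHTS titration format.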
ELG1 repair inh: inhibitors of ELG1-dependent DNA repair in HEK293T cells | HEK293T ELG1-luciferase reporter, luminescence, 16 h; DNA damage induced by 5-fluorouridine | Potency, µM (titrated, usually from 46.1 µM), for inactives: at the top dose activity change, negative = inhibition, actives largely listed as inhibitors | 2.3% of 330,000 active | AID 504467; further: nearly all actives have a fitted effect of over 55% in size
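Step one: seed 2,000 cells per well. Step two: pin-transfer compound or DMSO alongside 5-fluorouridine. Step three: incubate 16 hr, 37 °C, 5% CO2. Step four: add ONE-Glo, wait 30 min, read luminescence.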
ALOX12 inh: blocks human arachidonate 12S-lipoxygenase | purified 12hLO, xylenol orange hydroperoxide absorbance | 1.1% of 580,000 active | Potency, µM (titrated, usually from 108 µM), inactives show at the top dose activity change, negative = inhibition, actives largely listed as inhibitors
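Hydroperoxide product was detected by ferrous iron/xylenol orange as the 573 to 405 nm absorbance ratio. Arachidonic acid at 40 uM (final) was turned over for 30 min at room temperature by 150 nM human 12hLO, pH 7.0 Hepes buffer, after 15 min compound preincubation.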
RORgamma inh: blocks mouse ROR gamma transcriptional activity; Potency, µM (doses to about 53.6 µM), without a hit: top-dose activity change, negative = inhibition, actives largely listed as inhibitors; AID 2551; Drosophila S2 Gal4-RORgamma UAS-luciferase reporter, 20 h; 5.4% of 310,000 active; further: nearly all actives have a fitted effect of over 60% in size
Target sequence (P51450 whole entry, looked up, the tested form may be a part): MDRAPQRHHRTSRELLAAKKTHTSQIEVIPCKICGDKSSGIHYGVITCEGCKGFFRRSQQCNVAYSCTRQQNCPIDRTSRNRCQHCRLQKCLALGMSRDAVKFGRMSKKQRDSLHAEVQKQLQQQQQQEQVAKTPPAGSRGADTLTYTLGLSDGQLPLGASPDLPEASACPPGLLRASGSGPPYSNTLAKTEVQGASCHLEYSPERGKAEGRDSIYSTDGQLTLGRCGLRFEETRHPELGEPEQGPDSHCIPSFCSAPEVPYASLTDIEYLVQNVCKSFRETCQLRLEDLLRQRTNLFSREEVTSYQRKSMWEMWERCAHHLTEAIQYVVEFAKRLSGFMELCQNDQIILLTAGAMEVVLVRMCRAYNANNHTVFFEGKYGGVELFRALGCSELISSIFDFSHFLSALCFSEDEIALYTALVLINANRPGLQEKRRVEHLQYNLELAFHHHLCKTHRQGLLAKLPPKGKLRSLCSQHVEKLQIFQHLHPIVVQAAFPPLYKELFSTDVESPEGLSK
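Luciferase reporter read in Schneider cells carrying Gal4-RORγ (mouse) and UAS-Photinus luciferase; cells given compound 1 h before 700 uM copper sulfate induction, then incubated 20 h at ambient temperature.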
TDP1 cell noCPT: qHTS for Inhibitors of human tyrosyl-DNA phosphodiesterase 1 (TDP1): qHTS in cells in absence of CPT; 15% of 420,000 active; Potency, µM (titrated, usually from 46.2 µM), inactives show at the highest dose activity change, negative = growth inhibition, usual class: inhibitors; AID 686978, 2013; DT40 Tdp1-/- hTDP1 cells, no CPT, ATP luminescence, 48 h; further: nearly all actives have a fitted effect of over 55% in size
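Chicken DT40 Tdp1-/- cells stably complemented with human TDP1 were seeded at 400 cells/well with DMSO in place of 20 nM camptothecin. After compound pinning, cells grew at least 48 hr at 37 °C; viability read by CellTiter-Glo luminescence.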
VP16 counter: counter-screen for ROR gamma inhibitors: Gal4-VP16 reporter | 3.5% of 310,000 active | Drosophila S2 Gal4-VP16 UAS-luciferase, luminescence, 20 h | Potency, µM (top dose mostly 53.6 µM), for inactives: at the highest dose activity, negative = inhibition, actives largely listed as inhibitors;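 further: Gal4-VP16 expression switched on by copper sulfate through the metallothionein promoter; nearly all actives have a fitted effect of over 50% in size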
Numbers without * were called inactive; u = inconclusive; x = no result shown; [ ] = dose if it differs, or a comment. The call rests on the fitted dose curve; in most records, active means well fitted curve in the direction sought with a large enough effect; inconclusive means small, poorly fitted or top-dose-only effect, or another doubt; inactive means no such curve, though single readings can be large; an effect the other way counts as inactive or inconclusive. On the % scale 0 is the no-effect control and ±100 the full control effect; potency means the concentration at half of the fitted maximal effect.

SMILES	DT40 TDP1 CPT	ELG1 repair inh	ALOX12 inh	RORgamma inh	TDP1 cell noCPT	VP16 counter
Cc1ccc(OCC(=O)N/N=C\c2c(C)n(C)c3ccccc23)c([N+](=O)[O-])c1	u	u	x	24.3%	18.4µM*	0.7%
COCCn1c(=S)[nH]c2cc(C(=O)N3CCCC(C)C3)ccc2c1=O (centres undefined)	25.9µM*	u	-7.0%	u	u	u
Cc1cc(=O)n2nc(N3CCCC(C(=O)NCCc4ccccc4)C3)sc2n1 (centres undefined)	-42.3%	-15.8%	0.1%	0.1%	-24.4%	0.6%
CC(=O)NCCn1c(SCc2ccccc2F)nc2ccccc2c1=O	16.4µM*	u	0.0%	22.3%	20.6µM*	-2.5%
CCc1nnc(SCC(=O)Nc2ccc(Cl)cc2Cl)n1-n1cccc1	x	x	15.7%	x	x	x
Cc1ccc(/C=C/C(=O)OC(C)C(=O)c2ccc(C)c(C)c2)o1 (centres undefined)	x	x	6.31µM*	x	x	x
CCOC(=O)C(NC(=O)[C@@H](NC(=O)c1ccccc1OCC)C(C)C)C(=O)OCC	x	x	38.1%	x	x	x
CCOC(=O)N1CCN(C(=O)c2ccc(N3CCCCS3(=O)=O)cc2Cl)CC1	x	x	12.0%	x	x	x
COc1ccc(-c2nnc(NC(=O)c3cccs3)s2)c(OC)c1	16.4µM*	u	3.3%	-1.2%	29.1µM*	-7.5%
COc1ccc(/C=C/C(=O)Nc2cccc(C(C)=O)c2)cc1	u	u	-4.2%	3.16µM*	u	6.31µM*
CC(C(=O)OCC(=O)c1ccc([N+](=O)[O-])cc1)N1C(=O)C2C3C=CC(C3)C2C1=O (centres undefined)	16.4µM*	-15.4%	-18.6%	14.6%	u	16.7%
Cc1ccc(C)c(NC(=O)CCc2c[nH]c3ccccc23)c1	x	x	-14.5%	x	x	x
O=C1/C(=C/c2ccc(O)cc2)COc2ccccc21	-0.4%	u	2.9%	u	-16.6%	u
CCCNC(=O)c1cc(C2CCCCN2C(=O)c2ccc(C(C)C)cc2)on1 (centres undefined)	20.6µM*	x	9.5%	x	10.3µM*	x
O=[N+]([O-])c1ccc(O)c(-c2nn[nH]n2)c1	18.4µM*	u	0.0%	10µM*	u	-24.0%
Cc1ccc(CN2C(=O)C(Cc3ccccc3)Nc3ncnc(N4CCCCC4)c32)cc1 (centres undefined)	18.4µM*	1.4%	-14.6%	x	u	x
CC(O)c1nc2ccccc2n1CCCOc1ccccc1 (centres undefined)	u	-6.4%	11.3%	-11.7%	16.4µM*	1.5%
COc1cccc(N2CCN(C(=O)C(CCSC)NS(=O)(=O)c3ccc4c(c3)oc(=O)n4C)CC2)c1 (centres undefined)	-21.6%	x	-11.2%	x	-17.9%	x
CC(C)Cn1c(N)c(C(=O)COC(=O)/C=C/c2cccs2)c(=O)n(C)c1=O	u	9.2µM*	-19.2%	u	16.4µM*	u
COc1ccc(CNC(=S)N/N=C(/C)c2ccccc2)cc1	-0.8%	u	u	8.91µM*	u	u
COc1cc(/C=N/NC(=O)c2ccncc2)ccc1OCC(=O)Nc1ccc(C)c(C)c1	u	u	-10.4%	-21.1%	u	-2.6%
Cc1ccc(C)c(Sc2ccc(NC(=O)c3ccc(C)c(C)c3)cc2)c1	x	x	6.6%	x	x	x
Cc1ccc(-c2noc(-c3ccccc3NC(=O)C3CC(=O)N(c4ccccc4C)C3)n2)cc1 (centres undefined)	18.4µM*	x	0.0%	x	23.1µM*	x
CCN(CC)CCn1c(=N)n(CCO)c2ccccc21	-17.4%	1.5%	-6.6%	3.1%	-13.3%	-3.9%
